# Shown are actives, neighbours in structure and some others; about 18% of the full set was active somewhere.
# RORg inh: ROR gamma (mouse) transcription inhibition | P51450 | Drosophila S2 Gal4-RORgamma UAS-luciferase reporter, 20 h | Potency, µM (doses to about 53.6 µM), for inactives: at the highest dose activity change, negative = inhibition, hits mostly inhibitors | 310,000 compounds, 5.4% hits; further: potency means the concentration at half of the fitted maximal effect; nearly all actives have a fitted effect of over 60% in size
# Target sequence (P51450 whole entry, looked up, the tested form may be a part): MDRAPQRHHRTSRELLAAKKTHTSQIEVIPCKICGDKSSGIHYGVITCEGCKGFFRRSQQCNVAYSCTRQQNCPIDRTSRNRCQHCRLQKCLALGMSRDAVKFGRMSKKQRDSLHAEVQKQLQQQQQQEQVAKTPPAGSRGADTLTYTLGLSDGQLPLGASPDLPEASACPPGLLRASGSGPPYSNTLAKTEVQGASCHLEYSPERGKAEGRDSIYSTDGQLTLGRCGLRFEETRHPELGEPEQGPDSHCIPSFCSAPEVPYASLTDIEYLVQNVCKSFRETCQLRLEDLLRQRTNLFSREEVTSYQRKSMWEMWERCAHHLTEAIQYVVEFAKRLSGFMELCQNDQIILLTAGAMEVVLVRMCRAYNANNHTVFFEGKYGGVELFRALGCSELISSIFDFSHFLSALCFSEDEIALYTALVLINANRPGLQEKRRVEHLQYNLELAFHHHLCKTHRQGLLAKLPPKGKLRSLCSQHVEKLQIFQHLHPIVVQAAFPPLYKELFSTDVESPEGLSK
#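 Stably transfected Drosophila Schneider cells are the test system, with ROR gamma fused to Gal4 and luciferase under UAS control; luminescence is read after 20 hr of 700 uM copper sulfate induction at ambient temperature.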
# DT40 TDP1 no CPT: qHTS for Inhibitors of human tyrosyl-DNA phosphodiesterase 1 (TDP1): qHTS in cells in absence of CPT; 420,000 compounds, 15% hits; DT40 Tdp1-/- hTDP1 cells, no CPT, ATP luminescence, 48 h; AID 686978, 2013; Potency, µM (highest dose often 46.2 µM), inactives show at the top dose activity change, negative = growth inhibition, usual class: inhibitors; further: potency means the concentration at half of the fitted maximal effect; nearly all actives have a fitted effect of over 55% in size
#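 Growth kinetics read by CellTiter-Glo luminescence after ≥48 hr at 37 °C. Cells: DT40 Tdp1-/- stably carrying human TDP1, 400 per well, compound exposure in the absence of CPT (DMSO vehicle).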
# Gal4-VP16 FLuc: counter-screen for ROR gamma inhibitors: Gal4-VP16 reporter; Drosophila S2 Gal4-VP16 UAS-luciferase, luminescence, 20 h; Potency, µM (titrated, usually from 53.6 µM), inactives show at the highest dose activity, negative = inhibition, usual class: inhibitors; 310,000 compounds, 3.5% hits; AID 2546;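 further: Gal4-VP16 expression switched on by copper sulfate through the metallothionein promoter; potency means the concentration at half of the fitted maximal effect; nearly all actives have a fitted effect of over 50% in size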
# IL1B secr inh: inflammasome signaling inhibition, IL-1 beta readout | 360,000 compounds, 4.7% hits | THP-1 LPS/ATP IL-1B secretion, AlphaLISA, 16 h; hits give low values | activity change, % at 57.5 µM; in the data active means activity change below about -50%; inconclusive means mostly about -30% to -49%
#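 Secreted IL-1B measured by AlphaLISA bead assay after 16 h compound exposure of THP-1 cells; compounds (final up to 57.5 uM) added 1 h before LPS (250 ng/mL) and ATP (1.25 mM) stimulation; lower signal means less secretion.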
# DT40 TDP1 CPT: DT40-hTDP1 cell growth loss with CPT; chicken DT40 Tdp1-/-;hTDP1 cells + 20 nM CPT, ATP luminescence, 48 h; Potency, µM (titrated, usually from 46.2 µM), for inactives: at the top dose activity change, negative = growth inhibition, hits mostly inhibitors; 420,000 compounds, 12% hits; further: potency means the concentration at half of the fitted maximal effect; nearly all actives have a fitted effect of over 55% in size
#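 Chicken DT40 Tdp1-/- cells stably complemented with human TDP1 were seeded at 400 cells/well in medium containing 20 nM camptothecin, exposed to pin-transferred compounds, and grown at 37 °C for at least 48 hr. Viability was read as ATP luminescence.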
# LDHA inh: inhibitors of human lactate dehydrogenase A | 480,000 compounds, 0.15% hits | AID 1347041 | activity change, % (values are at about 110 or 230 µM) | purified LDHA, NADH/diaphorase-resazurin fluorescence; hits give low values; in the data active means activity change below about -30%; inconclusive means mostly about -25% to -30%;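 further: plate controls were DMSO wells for no effect and wells without enzyme for full effect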
#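 Human LDH5 (2 nM) was incubated with 0.06 mM NADH and 0.2 mM pyruvate for 5 min at room temperature in Tris pH 7.4. Remaining NADH was coupled through diaphorase/resazurin, and resorufin fluorescence was read at 0 and 20 min.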
# Active calls of the source: *; ? = inconclusive; / = no result given. Unless noted, the call rests on the fitted dose curve; in most records, active means well fitted curve in the direction sought with a large enough effect; inconclusive means small, poorly fitted or top-dose-only effect, or another doubt; inactive means no such curve, though single readings can be large; an effect the other way counts as inactive or inconclusive. Unless noted, on the % scale 0 is the no-effect control and ±100 the full control effect.
SMILES,RORg inh,DT40 TDP1 no CPT,Gal4-VP16 FLuc,IL1B secr inh,DT40 TDP1 CPT,LDHA inh
COc1ccc(C(CNC(=O)COc2cc(C)ccc2Cl)N2CCCCC2)cc1 (configuration not stated),/,?,/,41,?,2
COc1cc2nc(N3CCN(c4cc(C)ccc4C)CC3)nc(N)c2cc1OC,16µM*,7.3µM*,16µM*,-97*,8.2µM*,5
Oc1ccc(Cl)cc1-c1cc(C(F)(F)C(F)F)nc(-c2ccccc2)n1,-10%,16µM*,5%,14,29µM*,-1
CCn1c(SCc2ccc(F)cc2Cl)nc(=O)c2c(C(=O)OC)cc(C3CC3)nc21,/,18µM*,/,/,16µM*,0
Cc1nnc(SCC(=O)c2c[nH]c(C(=O)N3CCCC3)c2)n1C1CC1,/,/,/,/,/,7
CCOC(=O)C(C)N1C(=O)S/C(=C/c2cn(CC(=O)OC)c3ccccc23)C1=O (configuration not stated),/,/,/,/,/,1
CC(=O)c1ccc(N2CCN(CC(O)COC(c3ccccc3)c3ccccc3)CC2)cc1 (configuration not stated),-7%,?,10%,?,?,-21
Cc1ccccc1-c1cc(C(=O)O)c2ccc(C)c(C)c2n1,/,/,/,/,/,8
CCOC(=O)c1nc(NC(C)c2ccccc2)c2ccccc2n1 (configuration not stated),/,/,/,/,/,-2
COCCCNC(=O)CN(C)C(=O)CCc1ncc(-c2ccccc2)o1,/,/,/,/,/,-1
CN(C)C(=O)c1ccc(Br)cc1F,/,/,/,/,/,0
COc1cccc2cc(S(=O)(=O)N3CCCCC3)c(=O)oc12,/,/,/,/,/,11
CCC(C)c1ccc(NC(=S)NNC(C)=O)cc1 (configuration not stated),/,/,/,/,/,-6
COc1ccccc1C=NNC(=O)C(=O)NN=Cc1ccccc1OC,/,-3%,/,7,6%,-5
O=C(Nc1ccccc1)Nc1nnc(-c2ccncc2)s1,/,/,/,/,/,-7
CC1CCC(NC(=O)c2cncc(Br)c2)CC1 (configuration not stated),/,/,/,/,/,11
COc1cccc(C(=O)NNC(=O)c2ccc3ccccc3c2O)c1,/,9.2µM*,/,51,?,-10
COc1cc(/C=N/NC(N)=S)cc(Br)c1OCc1ccccc1F,1µM*,6.5µM*,4.5µM*,32,6.5µM*,-4
Cc1cc(O)c(C(C)C)cc1NC(=S)Nc1cc(C(C)C)c(O)cc1C,/,?,/,-55*,?,30
O=C1c2cccc3c([N+](=O)[O-])ccc(c23)C(=O)N1Cc1cccnc1,4.5µM*,4.6µM*,?,-101*,3.7µM*,11
COc1ccc(N2C(=O)CC(Sc3ncn[nH]3)C2=O)c(OC)c1 (configuration not stated),3.2µM*,2.9µM*,22µM*,-17,2.9µM*,-14
O=C(CC(=O)c1ccccc1F)c1ccccc1F,/,/,/,/,/,9
CC1CCc2c(sc(NC(=O)c3ccco3)c2C(=O)O)C1 (configuration not stated),-3%,?,-4%,10,?,-41*
COc1ccc(C(=O)Oc2ccc(C(C)(C)C)cc2)cc1Br,/,/,/,/,/,0
COc1cc(C=NNC(=S)Nc2ccc(S(=O)(=O)N3CCCCC3)cc2)cc(OC)c1OC,/,8.2µM*,/,-17,16µM*,-2
SMILES,RORg inh,DT40 TDP1 no CPT,Gal4-VP16 FLuc,IL1B secr inh,DT40 TDP1 CPT,LDHA inh
CC1CCc2c(sc(NC(=O)CN3CCN(C(=O)c4ccco4)CC3)c2C#N)C1 (configuration not stated),?,26µM*,2%,-8,18µM*,-1
Cc1ccc(S(=O)(=O)N2CCN(CCOc3cccc(C)c3)CC2)cc1,/,7.3µM*,/,-21,-18%,0
Cn1c(=O)c2c(ncn2CCOc2ccc(Br)cc2)n(C)c1=O,?,16µM*,?,42,?,-5
CCOC(=O)c1sc2ccc(S(=O)(=O)N3CCCCC3)cc2c1N,?,?,-7%,-29,14µM*,-10
CCOC(=O)C1=C(C)N(C)C(C)=C(C(=O)OCC)C1c1ccsc1,-15%,15µM*,24%,-15,?,3
CN1CCN(Cc2nc3ccccc3c(=O)n2Cc2nc(-c3ccc([N+](=O)[O-])cc3)cs2)CC1,7.9µM*,5.8µM*,18µM*,-97*,18µM*,10
O=C(Nc1ccc(-c2nc3ccccc3[nH]2)cc1)c1ccc2c(c1)OCO2,?,18µM*,11µM*,44,?,-16
O=C(OCc1cccc(COC(=O)c2ccc(CO)cc2)c1)c1ccc(CO)cc1,/,/,/,/,/,-2
COc1ccc(N=C2S/C(=C\c3ccc(Cl)c([N+](=O)[O-])c3)C(=O)N2CCN(C)C)cc1,?,16µM*,-16%,-61*,21µM*,-1
Clc1ccc(Nc2c(-c3ccccc3Cl)nc3ccc(Cl)cn23)cc1,/,26µM*,/,/,?,0
Cc1ccc(S(=O)(=O)NCC(=O)OCc2coc(-c3cccs3)n2)cc1C,/,/,/,/,/,-9
COc1ccc(NC(=O)c2nnn(Cc3ccc(Cl)cc3)c2N)c(OC)c1,/,/,/,/,/,0
O=C(Nc1ccccc1)C(Cl)C(=O)c1ccccc1 (configuration not stated),?,8.2µM*,?,?,6.5µM*,0
Cc1cccc(C)c1OCc1cc(C(=O)N(Cc2c(C)nn(C)c2C)C2CC2)no1,8%,8.2µM*,?,?,13µM*,-4
CN(C)c1cc(-c2ccc(Br)cc2)oc(=O)c1Cl,-2%,?,1%,-51*,-3%,-10
COc1ccc(NC(=S)Nc2cccc(S(=O)(=O)N3CCCCC3)c2)cc1,18µM*,?,?,3,?,0
Cc1cc(C)c2c(N)c(C(=O)Nc3cccc(C)c3C)sc2n1,17%,16µM*,-20%,18,?,-9
COc1ccc(N(CC(=O)N2CCN(c3cc(C)ccc3C)CC2)S(=O)(=O)c2c(C)noc2C)cc1,13%,13µM*,-13%,0,23µM*,-2
